Mdm2-MdmX inh: inhibitors of human Mdm2-MdmX association, primary screen, cell-based, luminescence, split luciferase, SaOS-2, uHTS; SaOS-2 split-luciferase Mdm2/MdmX complementation; 3% of 330,000 active; inhibition, % at 8 µM; Protein Mdm4 (Homo sapiens) + E3 ubiquitin-protein ligase Mdm2 (Homo sapiens), …;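 active = inhibition of at least 50% at 8 µM in the primary screen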
Target sequence (O15151 whole entry, looked up): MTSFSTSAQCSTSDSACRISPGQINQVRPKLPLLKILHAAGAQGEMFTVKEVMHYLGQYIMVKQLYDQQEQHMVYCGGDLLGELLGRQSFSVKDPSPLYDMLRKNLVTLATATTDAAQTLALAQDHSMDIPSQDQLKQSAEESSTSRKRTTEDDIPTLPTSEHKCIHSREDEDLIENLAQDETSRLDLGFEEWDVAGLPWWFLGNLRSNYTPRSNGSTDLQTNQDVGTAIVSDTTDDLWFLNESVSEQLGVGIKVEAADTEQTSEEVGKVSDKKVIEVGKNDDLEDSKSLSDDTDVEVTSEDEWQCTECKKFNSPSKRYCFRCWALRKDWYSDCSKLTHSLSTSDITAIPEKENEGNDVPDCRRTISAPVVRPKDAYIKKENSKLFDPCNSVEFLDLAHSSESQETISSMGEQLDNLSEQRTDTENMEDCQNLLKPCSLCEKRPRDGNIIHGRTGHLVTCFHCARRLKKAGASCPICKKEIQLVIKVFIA
Target sequence (Q00987 whole entry, looked up): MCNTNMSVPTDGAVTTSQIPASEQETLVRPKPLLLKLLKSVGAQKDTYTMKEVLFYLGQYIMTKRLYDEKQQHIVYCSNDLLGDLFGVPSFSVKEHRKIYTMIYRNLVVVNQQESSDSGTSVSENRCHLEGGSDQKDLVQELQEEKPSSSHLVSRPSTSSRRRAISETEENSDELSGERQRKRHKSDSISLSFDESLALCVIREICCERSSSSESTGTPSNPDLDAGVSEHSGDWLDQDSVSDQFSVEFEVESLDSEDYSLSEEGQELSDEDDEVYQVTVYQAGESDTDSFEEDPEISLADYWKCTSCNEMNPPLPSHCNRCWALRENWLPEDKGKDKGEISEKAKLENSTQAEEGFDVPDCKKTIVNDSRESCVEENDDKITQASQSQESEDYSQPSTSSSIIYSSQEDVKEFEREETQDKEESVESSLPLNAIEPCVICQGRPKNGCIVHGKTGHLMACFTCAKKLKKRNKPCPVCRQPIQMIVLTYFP
697 NFkB inh: inhibitors of PMA/ionomycin-induced NF-kB reporter, 697 cells, primary screen, B-cell NF-kB inhibitor project, cell-based, luminescence, uHTS; 697 B-cell NF-kB luciferase reporter, 16 h; inhibition, % at 4 µM; 0.33% of 330,000 active; in the data active = inhibition above about 35%
Gli-Sufu antag: Gli-Sufu pathway antagonists, primary screen, luciferase luminescence, Sufu-KO-LIGHT cells, uHTS; Sufu-KO-LIGHT fibroblasts, Gli luciferase reporter luminescence; inhibition, % at 5 µM; 0.74% of 340,000 active;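 active = inhibition above about 55%, limit read from the data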;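 also: 0% = DMSO-treated cells and 100% = wells with medium but no cells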
CSC inhib: cancer stem cell viability inhibitors, primary screen, luminescence. cancer stem cell-like cells viability. inhibition, % at 7.5 µM. 1.1% of 300,000 active; in the data active = inhibition above about 75%; tested in HMLE shEcad cells
Beta apoptosis: inhibitors of cytokine-induced beta cell apoptosis, primary screen, luminescence; INS-1E cytokine-induced death, ATP luminescence, 48 h; percent of positive-control rescue, neutral wells zero; AID 435005, 2010; protection from apoptosis, % (concentration not given with the values); 0.8% of 300,000 active;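 active = Every replicate reaches about 75%, or at least half do and their mean reaches it too, limit read from the data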;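 also: 0% = cytokine-treated negative control wells and 100% = positive control rescue; higher means more ATP so stronger rescue from cytokine killing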
Jurkat NFkB inh: inhibitors of induced NF-kB luciferase reporter, primary screen, TCR NF-kB activation inhibitor project, cell-based, luminescence, uHTS | Jurkat, PMA/ionomycin-induced NF-kB luciferase reporter | inhibition, % at 4 µM | 0.53% of 330,000 active; in the data active = inhibition above about 50%
Mdm2-MdmX conf: Mdm2-MdmX complex disruptors, retested hits, confirmation, luminescence, single concentration; 55% of 10,000 active; AID 489028, 2010; shares compounds with Mdm2-MdmX inh; inhibition, % at 8 µM; Mdm2-MdmX binding, luminescent assay; in the data active = inhibition above about 40%
FLuc counter: full-length luciferase signal inhibition, confirmation, counter-screen for Mdm2/MdmX interaction inhibitor project, cell-based, single concentration, SaOS-2; 77% of 6,200 active; inhibition, % at 8 µM; SaOS-2 full-length luciferase counterscreen, luminescence; shares compounds with Mdm2-MdmX inh;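 active = mean inhibition at 8 µM reaching about 37%, which flags the compound as non-specific, limit read from the data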;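 also: p53-null SaOS-2 cells with luciferase driven by a doxycycline-inducible promoter; compound on cells about two nights before reading with doxycycline added after day one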
* marks the source's active call; other numbers are inactive results; x = not tested or not shown. Sampled rows, rich in hits. Any-hit rate of the full collection: about 4.5%.

SMILES | Mdm2-MdmX inh | 697 NFkB inh | Gli-Sufu antag | CSC inhib | Beta apoptosis | Jurkat NFkB inh | Mdm2-MdmX conf | others
O=C1/C(=C/C=C/c2ccccc2)Oc2c1ccc(O)c2CN1CCN(CCO)CC1 | 37 | 11 | -3 | 47 | -10 | 7 | x
CCCc1nc(SCC(=O)Nc2cc(C)on2)c2ccccc2n1 | 24 | 6 | 6 | 17 | x | -10 | x
COc1ccc(OC)c(Nc2ncnc3ccc(Br)cc23)c1 | 51* | -4 | -23 | 5 | -2 | 18 | 35
CCc1sc(C(=O)Nc2nc(-c3ccccn3)cs2)cc1C | 64* | 6 | -10 | 49 | 37 | -9 | 40* | FLuc counter=37*
N#Cc1nc(NCC(F)F)nc(Nc2cc(F)cc(F)c2)n1 | 64* | -13 | -125 | 30 | 5 | 2 | 58* | FLuc counter=28
COc1cc(C2c3c(n[nH]c3C)C(=O)N2c2ccc(Br)cc2)ccc1O (stereo not drawn) | 56* | 1 | -1 | -11 | 1 | 7 | 26
COc1ccc(C2=NOC(C(=O)NCc3cccs3)C2)cc1 (stereo not drawn) | 38 | -38 | -27 | 32 | -1 | 44 | x
COc1ccc(C(=O)O/N=C(\N)c2ccccn2)c(OC)c1 | 69* | -231 | -43 | 7 | 7 | -26 | 38
N#Cc1c(SCC(=O)Nc2nccs2)nc2c(c1-c1ccco1)CCCC2 | 51* | -20 | 5 | x | 23 | -14 | 11
Cc1cc(CNC(=O)CC2C(=O)NCCN2Cc2ccccc2)nn1C (stereo not drawn) | 12 | 9 | 4 | -6 | -1 | 4 | x
COc1ccc(-c2c3c(nc4sc5c(Cl)nc(C)nc5c24)CCC3)cc1 | 99* | 6 | 1 | -26 | 0 | 19 | -21
Cc1cc(C)n(-c2nc(N(c3ccccc3)c3ccccc3)nc(-n3nc(C)cc3C)n2)n1 | 100* | -32 | 43 | -15 | x | 16 | 100* | FLuc counter=58*
CN(C)CCCNc1ncnc2c1cnn2Cc1ccccc1Cl | 2 | 2 | 9 | x | x | -2 | x
O=[N+]([O-])c1cc(S(=O)(=O)C(F)(F)F)ccc1Sc1nc2ccccc2[nH]1 | 57* | -33 | -16 | 113* | -10 | -34 | 12
O=C(Nc1nc(-c2cccs2)cs1)c1ccc(S(=O)(=O)N2CCCCC2)cc1 | 38 | -6 | 7 | 19 | 4 | 12 | x
O=C(O)c1cccc(Nc2nc3ccccc3nc2NS(=O)(=O)c2ccc(F)cc2)c1 | 22 | -3 | -18 | -6 | -4 | -7 | x
O=C(CCc1nnc2n(Cc3ccc(F)cc3)c(=O)c3ccccc3n12)N1CCN(c2ccccn2)CC1 | 22 | -8 | 7 | -21 | 3 | 8 | x
Cc1c(Br)c([N+](=O)[O-])nn1C(C)C(=O)N1CCc2ccccc2C1 (stereo not drawn) | -1 | 27 | 4 | 11 | -2 | 5 | x
CCC(C(=O)NCCc1ccccc1OC)n1nc(C)c2c(C)n(-c3ccccc3)nc2c1=O (stereo not drawn) | -10 | -12 | -15 | -15 | -5 | 13 | x
O=C(c1ccc(F)cc1)N1CCC(C(=O)N2CCN(c3ncccn3)CC2)CC1 | 4 | -5 | -6 | 3 | -2 | -9 | x
Cc1ccc(C)c(NC(=O)C[n+]2ccccc2)c1 | -8 | 5 | -17 | -5 | -2 | 1 | x
COc1ccc(C(CCN2CCCCC2)c2c(OC)cc(OC)c3c(-c4ccccc4)cc(=O)oc23)cc1 (stereo not drawn) | 94* | 1 | 9 | -8 | 86* | 15 | 40
CCCCOc1ccc(/C=N/NC(=O)c2nnn(-c3nonc3N)c2C)cc1 | 2 | 28 | 3 | 0 | -3 | -1 | x
COc1ccc(-c2csc(-n3ncc(-c4ccccn4)c3N)n2)cc1 | 58* | 7 | 2 | x | 2 | 1 | 6
COC(=O)C1=C(C)NC2=C(C(=O)c3ccccc32)C1c1cccc(OC)c1 (stereo not drawn) | 24 | 17 | 5 | 11 | -3 | 4 | x
SMILES | Mdm2-MdmX inh | 697 NFkB inh | Gli-Sufu antag | CSC inhib | Beta apoptosis | Jurkat NFkB inh | Mdm2-MdmX conf | others
N=c1n(Cc2ccccc2)c2ccccc2n1CC(O)COc1ccc(Cl)cc1Cl (stereo not drawn) | 100* | -13 | 56* | x | x | 40 | 100* | FLuc counter=61*
COCCNC(=O)Cn1nc(-c2ccc(C)cc2)c2ccccc2c1=O | 14 | 13 | 3 | 3 | 2 | 2 | x
O=c1cc(N2CCCCC2)c(-c2ccccc2)nn1Cc1ccc(F)cc1 | 16 | 4 | 14 | 40 | 0 | -2 | x
COc1ccc(S(=O)(=O)n2nc(-c3ccc(Cl)cc3)cc2N)cc1 | 51* | 11 | 8 | 57 | -20 | 1 | 52* | FLuc counter=59*
Cc1cc(CN2CCCCC2C(=O)Nc2ccc(Oc3cccnc3)cc2)oc1C (stereo not drawn) | 0 | -51 | -25 | 37 | -8 | -18 | x
CCCn1nc(C(=O)Nc2ccc(N3CCOCC3)cc2)c2ccccc2c1=O | 51* | -4 | -5 | -5 | -2 | 1 | 10
Cc1[nH]c2ccccc2c1C(=O)COC(=O)c1ccc2c(=O)n3c(nc2c1)CCC3 | 59* | -72 | -8 | 2 | 0 | -18 | 33
C/C(=N\NC(=O)Cc1c(Cl)cccc1Cl)c1cccnc1 | 3 | 23 | 2 | -12 | -1 | 7 | x
O=C(CSc1nc(-c2ccco2)cc(C(F)(F)F)n1)NCCc1ccccc1 | 73* | 16 | 5 | 0 | -3 | 1 | 68* | FLuc counter=21
Cc1cc(C(=O)CSc2nnnn2-c2ccccc2)c(C)n1CCc1ccccc1 | 26 | -6 | 0 | -8 | -10 | 15 | x
